These results are taken from PubChem BioAssay (EPA / NIEHS).

Records with an inconclusive call do not appear. The source made the active and inactive calls. How the source made its calls: active means hit-call score of the fitted dose curve at least 0.9, where 1 is the maximum; inconclusive means response in the unintended direction; inactive means score below 0.9.

human Peripheral-type Benzodiazepine Receptor (PBR), TSPO (gene 706), sequence (P30536 whole entry, looked up): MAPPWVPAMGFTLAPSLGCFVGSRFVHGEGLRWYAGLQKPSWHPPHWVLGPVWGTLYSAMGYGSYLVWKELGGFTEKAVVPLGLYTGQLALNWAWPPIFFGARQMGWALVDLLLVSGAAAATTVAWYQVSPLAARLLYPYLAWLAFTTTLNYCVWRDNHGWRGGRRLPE

The assay addresses human Peripheral-type Benzodiazepine Receptor (PBR), TSPO (gene 706) (UniProt P30536). In words: NVS_MP_hPBR: NovaScreen (NVS) Membrane Protein Assay for human Peripheral-type Benzodiazepine Receptor (PBR) (AID 2283331). The procedure: NVS_MP_hPBR is a biochemical, single-readout assay that uses extracted gene-proteins from Human colonic cell membranes in a tissue-based cell-free assay. Measurements were taken 1 hour after chemical dosing in a 48-well plate.NVS_MP_hPBR is one of one assay component(s) measured or calculated from the NVS_MP_hPBR assay. It is designed to make measurements of radioligand binding, a form of binding reporter, as detected with scintillation counting signals by Filter-based radiodetection technology.Data from the assay component NVS_MP_hPBR was analyzed into 1 assay endpoint. This assay endpoint, NVS_MP_hPBR, was analyzed in the positive analysis fitting direction relative to DMSO as the negative control and baseline of activity. Using a type of binding reporter, loss-of-signal activity can be used to understand changes in the binding as they relate to the gene TSPO. Furthermore, this assay endpoint can be referred to as a primary readout, because the performed assay has only produced 1 assay endpoint. To generalize the intended target to other relatable targets, this assay endpoint is annotated to the transporter intended target family, where the subfamily is cholesterol transporter.
Binding assays used specific radioligands (tritiated, iodinated) with non-radioactive competitive displacement ligands in agonist or antagonist protocols (as indicated) and various reference compounds and inhibitors to titrate specific binding to receptors and transporters. Most enzyme assays (CYPs, kinases, phosphatases, proteases, HDACs) used recombinant protein and specific substrates (fluorescence mostly, some colorimetric and radioactive) and inhibitors, followed by a biochemical separation of substrate and product. All assays for the biochemical HTS were initially run in duplicate at a single concentration (10 uM for CYP450 assays and 25 uM for all others). […] Each assay was run with positive and negative controls, and concurrent controls on every plate. The follow-up (secondary) screen tested active chemical-pairs in concentration series, as well as a few additional assays not tested in the primary screen, some selected negative inactives, and several cases re-run in the concentration series for confirmatory purposes.
As to `O=P(OC(CCl)CCl)(OC(CCl)CCl)OC(CCl)CCl`, the AC50 is 2.01 µM (active).

As for `CCc1cc(SCc2sc(-c3ccc(C(F)(F)F)cc3)nc2CN2CCN(c3ccc(OC)cc3)CC2)ccc1OCC(=O)O`, the outcome was inactive.

Take `O=C(OC[C@H]1O[C@@H](OC(=O)c2cc(O)c(O)c(OC(=O)c3cc(O)c(O)c(O)c3)c2)[C@H](OC(=O)c2cc(O)c(O)c(OC(=O)c3cc(O)c(O)c(O)c3)c2)[C@@H](OC(=O)c2cc(O)c(O)c(OC(=O)c3cc(O)c(O)c(O)c3)c2)[C@@H]1OC(=O)c1cc(O)c(O)c(OC(=O)c2cc(O)c(O)c(O)c2)c1)c1cc(O)c(O)c(OC(=O)c2cc(O)c(O)c(O)c2)c1`: the AC50 is 5.11 µM (active).

On to `CC(C)(O)c1coc(S(=O)(=O)NC(=O)Nc2c3c(cc4c2CCC4)CCC3)c1`, for which the call was inactive.

Take `CCN(C(=O)c1cc(C)cc(OC[C@H](C)Nc2ccncc2)c1)C(C)C`: the AC50 is 12.5 µM (active).

As for `CCn1nc(Cc2ccccc2)cc1C1CCN(C[C@H]2C[C@H](N(C)[C@@H](C(=O)O)C(C)C)C[C@@H]2c2cccc(F)c2)CC1`, the AC50 was 8.22 µM (active).

Take `Nc1ccc(Nc2ccccc2)cc1`: the AC50 is 11.2 µM (active).

Consider `Cc1[nH]cnc1C[C@H]1CCc2c(C)c3ccccc3n2C1=O`, for which the compound was classed as inactive.

On to `O=C(O)c1cccc(N(Cc2cccnc2)c2ccc(OC(F)F)c(OC(F)F)c2)c1`, for which the call was inactive.

As for `COc1ccc2sc(C(=O)Nc3nnn[nH]3)c(OC(C)C)c2c1`, the AC50 was 25 µM (active).

As for `CCOc1cccc(-n2cc(C(=O)N3CCN(c4cc(C(=O)O)c5ccccc5c4)CC3)nc2-c2ccc(C)cc2)c1`, the AC50 is 3.71 µM (active).

As to `CC(C)CCO`, the AC50 was 15.8 µM (active).

As to `COc1cccc(-c2ccc(/C=C\CN3CCCCCC3)cc2Cl)c1`, the AC50 is 7.83 µM (active).

As usually defined, the AC50 is the midpoint of the concentration-response curve, whichever way the signal moves.
